Assay outcomes (PubChem)
Hits are enriched below; roughly 18% of the tested compounds scored in any of these assays.
TDP1 block: inhibitors of human tyrosyl-DNA phosphodiesterase TDP1 | Q9NUW8 | recombinant TDP1, AlphaScreen DNA substrate cleavage | Potency, µM (highest dose often 130 µM), inactives show at the highest dose activity change, negative = inhibition, hits mostly inhibitors | actives 0.28% (n = 350,000) | AID 485290; further: potency means the concentration at half of the fitted maximal effect; on the % scale 0 is the no-effect control and ±100 the full control effect; nearly all actives have a fitted effect of over 40% in size
Target sequence (Q9NUW8 whole entry, looked up): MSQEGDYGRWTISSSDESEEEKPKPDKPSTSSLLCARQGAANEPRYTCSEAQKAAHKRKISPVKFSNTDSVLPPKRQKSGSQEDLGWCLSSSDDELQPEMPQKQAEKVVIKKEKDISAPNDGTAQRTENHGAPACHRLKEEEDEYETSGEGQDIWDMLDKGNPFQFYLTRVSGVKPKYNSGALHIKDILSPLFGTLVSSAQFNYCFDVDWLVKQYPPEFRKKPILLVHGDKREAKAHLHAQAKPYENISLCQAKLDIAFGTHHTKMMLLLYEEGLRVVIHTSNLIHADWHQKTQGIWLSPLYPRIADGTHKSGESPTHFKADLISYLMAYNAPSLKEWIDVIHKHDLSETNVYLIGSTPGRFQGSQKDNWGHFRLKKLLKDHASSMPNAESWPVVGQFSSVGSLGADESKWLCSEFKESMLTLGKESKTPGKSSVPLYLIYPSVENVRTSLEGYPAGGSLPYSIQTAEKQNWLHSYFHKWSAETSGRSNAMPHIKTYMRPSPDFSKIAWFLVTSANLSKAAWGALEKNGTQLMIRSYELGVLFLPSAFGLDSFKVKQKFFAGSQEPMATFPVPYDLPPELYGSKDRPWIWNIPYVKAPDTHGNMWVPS
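Steps: enzyme plus compound, 15 min RT; add biotin/phosphotyrosine-FITC oligonucleotide (15 nM final), react 5 min; add donor/acceptor beads (10 ug/ml final), 10 min; read AlphaScreen. Tdp1 at 1 nM final.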
DT40 TDP1 CPT: growth inhibition of DT40 Tdp1-/-;hTDP1 cells with camptothecin (screen for TDP1 inhibitors) | actives 12% (n = 420,000) | Potency, µM (doses to about 46.2 µM), without a hit: top-dose activity change, negative = growth inhibition, hits mostly inhibitors | AID 686979 | chicken DT40 Tdp1-/-;hTDP1 cells + 20 nM CPT, ATP luminescence, 48 h; further: potency means the concentration at half of the fitted maximal effect; on the % scale 0 is the no-effect control and ±100 the full control effect; nearly all actives have a fitted effect of over 55% in size
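Cell growth measured by CellTiter-Glo luminescence after a minimum 48 h, 37 C compound exposure with 20 nM CPT in Tdp1-knockout DT40 cells stably expressing hTDP1, seeded 400/well; qHTS titration format.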
IL1B secr inh: blocks inflammasome-driven IL-1 beta release; THP-1 LPS/ATP IL-1B secretion, AlphaLISA, 16 h; hits give low values; activity change, % at 57.5 µM; actives 4.7% (n = 360,000); AID 743279; in the data active means activity change below about -50%; inconclusive means mostly about -30% to -49%; further: on the % scale 0 is the no-effect control and ±100 the full control effect
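THP-1 cells pretreated 1 hr with compounds (up to 57.5 uM final), then stimulated with LPS (250 ng/mL final) plus ATP (1.25 mM final); secreted IL-1B measured by AlphaLISA after 16 hr, decreased signal indicating inhibition.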
HepG2 viability: kills HepG2 cells in TGF-b inhibitor counter-screen. HepG2 CAGA-GFP viability, ATP luminescence, 18 h. Potency, µM (top dose mostly 46.1 µM), for the others: top-dose activity change, negative = cytotoxicity, actives largely listed as cytotoxic. actives 0.76% (n = 410,000). AID 588856; further: potency means the concentration at half of the fitted maximal effect
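HepG2 CAGA-GFP cells (1000/well, DMEM with 1% FBS) received compound, then TGF-beta at 500 pg/mL final, and were incubated 18 hours at 37 degrees C. Viability was read by CellTiter-Glo luminescence. Media-only wells were set as complete cell-killing and DMSO as no toxicity.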
TGFb inhibitor: TGF-b pathway inhibition; Potency, µM (top dose mostly 46.1 µM), for the others: top-dose activity, negative = inhibition, most hits filed as inhibitors; actives 1.2% (n = 410,000); HepG2 CAGA-GFP TGF-b/SMAD3 reporter, GFP fluorescence, 18 h; TGF-beta stimulated, 500 pg/mL final; further: potency means the concentration at half of the fitted maximal effect; on the % scale 0 is the no-effect control and ±100 the full control effect; nearly all actives have a fitted effect of over 65% in size
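Smad-responsive CAGA-GFP expression was quantified in HEPG2 cells exposed to compounds and 500 pg/mL final TGF-beta for 18 h at 37 degrees C; unstimulated wells defined full inhibition.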
TDP1 cell noCPT: qHTS for Inhibitors of human tyrosyl-DNA phosphodiesterase 1 (TDP1): qHTS in cells in absence of CPT; DT40 Tdp1-/- hTDP1 cells, no CPT, ATP luminescence, 48 h; Potency, µM (titrated, usually from 46.2 µM), for the others: at the top dose activity change, negative = growth inhibition, usual class: inhibitors; actives 15% (n = 420,000); AID 686978, 2013; further: potency means the concentration at half of the fitted maximal effect; on the % scale 0 is the no-effect control and ±100 the full control effect; nearly all actives have a fitted effect of over 55% in size
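Chicken DT40 Tdp1-/- cells complemented with human TDP1, screened without camptothecin (DMSO vehicle only), 400 cells/well. Compounds pin-transferred, cells incubated at 37 °C for at least 48 hr. Growth read as ATP-dependent luminescence (CellTiter-Glo, 30 min at RT).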
Starred values were filed as active, the others as inactive; [ ] = another dose, or the depositor's remark. Unless noted, the call rests on the fitted dose curve; in most records, active means well fitted curve in the direction sought with a large enough effect; inconclusive means small, poorly fitted or top-dose-only effect, or another doubt; inactive means no such curve, though single readings can be large; an effect the other way counts as inactive or inconclusive.

For NCCCn1c(C(=O)c2cc(Cl)c(N)c(Cl)c2)c2ccc([N+](=O)[O-])cc2[n+]1[O-] the results were TDP1 block 7%, DT40 TDP1 CPT 0.65µM*, IL1B secr inh 0, HepG2 viability -45%, TGFb inhibitor inconclusive and TDP1 cell noCPT 0.52µM*.
Screening ON=C(c1ccccc1)c1ccc2c3c(cccc13)CC2 returned DT40 TDP1 CPT inconclusive, IL1B secr inh 32, HepG2 viability -109%, TGFb inhibitor inconclusive and TDP1 cell noCPT 18µM*.
CCS(=O)(=O)NCC(c1cccnc1)N1CCN(c2ccccc2)CC1 (centres undefined) was read as TDP1 block 1%, DT40 TDP1 CPT -19%, IL1B secr inh -16, HepG2 viability -11%, TGFb inhibitor 7% and TDP1 cell noCPT -14%.
For Cn1c(=O)c2c(nc(N3CCOCC3)n2CCSc2ncccn2)n(C)c1=O the results were TDP1 block 1%, DT40 TDP1 CPT 21µM*, IL1B secr inh 9, HepG2 viability 0%, TGFb inhibitor -25% and TDP1 cell noCPT 23µM*.
`OC[C@@H]1CN(Cc2ccncc2)C[C@H](n2cnc3c(N4CCCC4)ncnc32)O1` gave DT40 TDP1 CPT inconclusive, IL1B secr inh 28, HepG2 viability -20%, TGFb inhibitor 13% and TDP1 cell noCPT inconclusive.
Screening CC(C)CNC(=O)c1cccc(NC(=O)c2ccc(Cl)c([N+](=O)[O-])c2)c1 returned TDP1 block 4%, DT40 TDP1 CPT 21µM*, IL1B secr inh -112*, HepG2 viability -5%, TGFb inhibitor inconclusive and TDP1 cell noCPT 21µM*.
Screening CCN(CC)CCCn1c2c(c(SCC(=O)Nc3ccc(F)c(F)c3)nc1=O)CCC2 returned TDP1 block 0%, DT40 TDP1 CPT -5%, IL1B secr inh -23, HepG2 viability -26%, TGFb inhibitor 18% and TDP1 cell noCPT -1%.
`O=C(NCc1ccc(F)cc1)c1cc(C2CCCN(C(=O)c3ccc4c(c3)CCO4)C2)on1` (centres undefined) gave DT40 TDP1 CPT 18µM*, IL1B secr inh -1, HepG2 viability -28%, TGFb inhibitor 2% and TDP1 cell noCPT 23µM*.
For CNC(=O)[C@H]1O[C@@H](n2cnc3c(N)ncnc32)[C@H](O)[C@H]1O the results were TDP1 block 4%[56.1 µM].
For COCC(=O)Nc1cc(C)cn(Cc2c(F)cccc2Cl)c1=O the results were DT40 TDP1 CPT inconclusive, IL1B secr inh 15, HepG2 viability 1%, TGFb inhibitor 14% and TDP1 cell noCPT inconclusive.
For O=C(CCn1c(=O)c2ccccc2n(Cc2cccc(Cl)c2)c1=O)NCCc1ccccc1 the results were TDP1 block 5%, DT40 TDP1 CPT inconclusive, HepG2 viability 16%, TGFb inhibitor 4% and TDP1 cell noCPT inconclusive.
Screening Cn1cccc1/C=N/NC(=O)Cc1cccc2ccccc12 returned TDP1 block 2%, DT40 TDP1 CPT inconclusive, IL1B secr inh 34, HepG2 viability 6%, TGFb inhibitor -13% and TDP1 cell noCPT 12µM*.
Screening Clc1ccc(CCNC(c2cccc(Cl)c2)c2nnc(-c3ccccc3)o2)cc1 (centres undefined) returned TDP1 block -9%[12.3 µM], DT40 TDP1 CPT inconclusive, HepG2 viability -9%, TGFb inhibitor -27% and TDP1 cell noCPT inconclusive.
Screening CCC1CCCCN1C(=O)c1cc(COc2ccc3ncccc3c2)on1 (centres undefined) returned DT40 TDP1 CPT 1.8µM*, IL1B secr inh -19, HepG2 viability -4%, TGFb inhibitor -11% and TDP1 cell noCPT 1µM*.
For Cn1c(=O)[nH]c(=O)c2c1nc(N1CCCC1)n2CCCSc1nnnn1-c1ccccc1 the results were TDP1 block 3%, DT40 TDP1 CPT 21µM*, IL1B secr inh 0, HepG2 viability 4%, TGFb inhibitor -3% and TDP1 cell noCPT 16µM*.
CC1(C)C2CCC1(CS(=O)(=O)NCc1ccc(C(F)(F)F)cc1)C(=O)C2 (centres undefined) was read as DT40 TDP1 CPT inconclusive, IL1B secr inh -23, HepG2 viability -3%, TGFb inhibitor 10% and TDP1 cell noCPT 12µM*.
For CCc1nc2ccc(C(=O)NC3CCN(Cc4ccccc4)CC3)cn2c1N(CC)Cc1cccc(Br)c1 the results were DT40 TDP1 CPT 15µM*, IL1B secr inh -102*, HepG2 viability -105%, TGFb inhibitor inconclusive and TDP1 cell noCPT 12µM*.
`Cc1cc(Cl)c(C(=O)Nc2cccc(C(F)(F)F)c2)c(C)n1` gave TDP1 block 6%, DT40 TDP1 CPT -28%, IL1B secr inh -54*, HepG2 viability -23%, TGFb inhibitor -17% and TDP1 cell noCPT -28%.
For CCOC(=O)C1CCN(c2nc(C)cc(C)c2C#N)CC1 the results were TDP1 block 3%, DT40 TDP1 CPT -21%, IL1B secr inh -7, HepG2 viability 0%, TGFb inhibitor 6% and TDP1 cell noCPT -17%.
`CCCCC1CCC(C(=O)Nc2ccc(N3CCOCC3)cc2N2CCOCC2)CC1` (centres undefined) gave TDP1 block 5%, DT40 TDP1 CPT inconclusive, IL1B secr inh 4, HepG2 viability 2%, TGFb inhibitor 4% and TDP1 cell noCPT inconclusive.
For CSc1nc2sc3c(c2c(=O)n1-c1ccc(C)c(Cl)c1)CCN(C(C)=O)C3 the results were TDP1 block -6%, DT40 TDP1 CPT inconclusive, HepG2 viability -27%, TGFb inhibitor -20% and TDP1 cell noCPT 15µM*.
`O=Cc1c(OCc2ccccc2)ccc2ccccc12` gave TDP1 block 3%, DT40 TDP1 CPT -14%, IL1B secr inh 0, HepG2 viability -10%, TGFb inhibitor inconclusive and TDP1 cell noCPT -14%.
O=C(NCc1ccc2c(c1)OCO2)C(=O)NCC1OCCN1S(=O)(=O)c1ccccc1 (centres undefined) was read as DT40 TDP1 CPT -6%, IL1B secr inh -3, HepG2 viability 2%, TGFb inhibitor inconclusive and TDP1 cell noCPT inconclusive.
O=C(C[N+]12CN3CN(CN(C3)C1)C2)c1ccc(-c2ccccc2)cc1 was read as DT40 TDP1 CPT inconclusive, HepG2 viability -28%, TGFb inhibitor 1% and TDP1 cell noCPT inconclusive.
